KCNQ2 enhance = KCNQ2 (rat) channel potentiation; B-score at 10 µM; AID 2239; CHO-K1 KCNQ2, FluxOR thallium flux fluorescence; active compounds read high; 310,000 compounds, 0.54% hits;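 active means fluorescence ratio B-score at least 3 SD of library B-scores, with initial fluorescence B-score within 3 of them, cut at about 5.3 in these data; same plate scores as AID 2156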;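 further: B-score of peak minus minimum over baseline fluorescence ratio after K+ and Tl+ stimulus; positive B-score means potentiation of KCNQ2 with more thallium influx and brighter signal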
Target sequence (O88943 whole entry, looked up): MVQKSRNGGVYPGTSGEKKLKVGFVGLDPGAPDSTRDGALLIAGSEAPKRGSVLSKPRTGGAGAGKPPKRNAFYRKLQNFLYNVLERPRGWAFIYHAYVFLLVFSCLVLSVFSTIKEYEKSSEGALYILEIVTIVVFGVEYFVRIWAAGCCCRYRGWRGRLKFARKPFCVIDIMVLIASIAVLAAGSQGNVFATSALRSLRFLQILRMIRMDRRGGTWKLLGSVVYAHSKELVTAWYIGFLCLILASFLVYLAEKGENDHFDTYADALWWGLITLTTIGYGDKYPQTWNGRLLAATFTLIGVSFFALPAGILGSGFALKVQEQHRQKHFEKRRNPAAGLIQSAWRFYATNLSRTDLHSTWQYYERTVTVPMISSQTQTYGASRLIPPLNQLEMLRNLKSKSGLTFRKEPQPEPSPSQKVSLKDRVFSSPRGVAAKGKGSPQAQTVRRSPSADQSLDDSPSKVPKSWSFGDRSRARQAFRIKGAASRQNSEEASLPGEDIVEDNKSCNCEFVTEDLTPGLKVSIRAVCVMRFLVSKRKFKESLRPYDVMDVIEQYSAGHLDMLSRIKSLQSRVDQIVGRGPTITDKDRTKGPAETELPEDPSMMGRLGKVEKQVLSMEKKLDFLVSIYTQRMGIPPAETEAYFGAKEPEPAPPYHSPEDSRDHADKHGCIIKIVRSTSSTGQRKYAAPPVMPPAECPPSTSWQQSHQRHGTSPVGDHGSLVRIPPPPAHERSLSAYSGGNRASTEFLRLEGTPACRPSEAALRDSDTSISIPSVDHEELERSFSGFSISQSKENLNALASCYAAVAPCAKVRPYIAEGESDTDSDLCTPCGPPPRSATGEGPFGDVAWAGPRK
KCNQ2 block = KCNQ2 (rat) channel inhibition; O88943; CHO-K1 KCNQ2, FluxOR thallium flux, 20 min; active compounds read low; B-score at 10 µM; 310,000 compounds, 1.1% hits; AID 2156;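 active means fluorescence ratio B-score at most minus 3 library SDs, with starting brightness B-score within 2 library SDs, cut at about -5.5 in these data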
Kir21 conf inh = confirmation of mouse Kir2.1 potassium channel inhibitors | 2,300 compounds, 41% hits | Kir2.1-expressing cells, FluxOR thallium flux fluorescence; active compounds read low | shares compounds with KCNQ2 enhance | AID 2032 | Tl flux remaining, % of negative control (active compounds read low), % at 10 µM;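 active means Primary-screen hit whose thallium flux fell at least 3 control SD below untreated wells in both duplicates, with normal baseline fluorescence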;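 further: 0% = blank wells without stimulus and 100% = stimulated no-compound controls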
HEK293 ctr = parental HEK293 activity in Kir2.1 inhibitor counter-screen | shares compounds with KCNQ2 enhance | parental HEK293 cells, FluxOR thallium flux fluorescence; 0% = unstimulated blank wells | FluxOR signal as % of negative control (100 = no effect), % at 10 µM | 2,300 compounds, 19% hits;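 active means dye signal at least 3 control SD above or below untreated wells in both duplicates, raw fluorescence within 3, either direction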;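 further: percent is based on the flux ratio of peak minus minimum fluorescence over baseline F0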
CHO-K1 Tl ctr = counter-screen for KCNQ2 potentiators: effect in parental CHO-K1 cells. 1,200 compounds, 43% hits. activity increase over 3SD of controls, % at 10 µM. FluxOR thallium flux fluorescence; zero = vehicle mean+3SD, 100% = vehicle-minus-blank window. shares compounds with KCNQ2 enhance;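 active means signal rise of at least 3 SD above the untreated control mean, in both duplicate wells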;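 further: counter screen of KCNQ2 potentiator hits so any rise reflects channel-independent effects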
KCNQ1 pot spec = human KCNQ1 counter-target activity of KCNQ2 potentiators | 1,200 compounds, 28% hits | shares compounds with KCNQ2 enhance | AID 2283 | activation over 3SD threshold, % at 10 µM | CHO KCNQ1 stable, FluxOR thallium flux fluorescence; beyond 3SD, as % of vehicle-control signal;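 active means fluorescence ratio rise of at least 3 SD of vehicle wells above their mean, in both replicate wells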;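 further: 0% = vehicle mean plus 3 SD and 100% = vehicle minus unstimulated blank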
KCNQ2 pot confirm = rat KCNQ2 channel potentiator confirmation | 1,200 compounds, 68% hits | potentiation, less the hit threshold, % at 10 µM | CHO-KCNQ2 cells, FluxOR thallium flux fluorescence | shares compounds with KCNQ2 enhance | AID 2287;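 active means fluorescence ratio rising 3 SD or more over the vehicle control mean in both replicates, plus primary screen hit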;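 further: peak minus minimum thallium fluorescence divided by baseline after K/Tl stimulus; 0% = vehicle mean plus 3 SD and 100% = vehicle minus unstimulated blank difference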
Kir2-1 sel = tests whether KCNQ2 potentiators also affect mouse Kir2.1 | activity over 3SD threshold, % at 10 µM | shares compounds with KCNQ2 enhance | 1,200 compounds, 2% hits | HEK293 Kir2.1, FluxOR thallium flux fluorescence | AID 2345;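 active means fluorescence ratio rise of at least 3 SD above the vehicle-control mean, seen in both replicates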;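 further: 0% = vehicle mean plus 3 SD and 100% = vehicle minus no-stimulus blank window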
KCNQ2 W236L MoA = potentiates the retigabine-insensitive rat KCNQ2 W236L mutant channel | shares compounds with KCNQ2 enhance | CHO KCNQ2-W236L, automated patch clamp current | current increase over 3SD of negative controls (%), active compounds read high, % at 25 µM | 940 compounds, 10% hits;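 active means current increase at least 3 SD of the untreated controls above them in both duplicate recordings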
* marks the source's active call; other numbers are inactive results. An excerpt weighted towards active compounds, which were near 1.6% of everything screened.

Screening Cc1nnc(NC(=O)C(C)Sc2nnc(-c3ccco3)n2C(C)C)s1 (centres undefined) returned KCNQ2 enhance 0.03 and KCNQ2 block inactive.
`O=C(Nc1ccccc1NC(=O)c1csnn1)c1csnn1` gave KCNQ2 block inactive.
`CCOc1ccc(C2(C)NC(=O)N(CCN(C)C)C2=O)cc1` (centres undefined) gave KCNQ2 block inactive.
C=CCNC(=S)N/N=C/c1cccc([N+](=O)[O-])c1 was read as KCNQ2 block inactive.
Screening COC(=O)c1ccc(COc2c(F)c(F)cc(F)c2F)o1 returned KCNQ2 block inactive.
For S=c1nc(-c2ccc(Br)cc2)[nH]c2ccccc12 the results were KCNQ2 enhance 26*, KCNQ2 block inactive, Kir21 conf inh inactive, HEK293 ctr 452%*, CHO-K1 Tl ctr -3, KCNQ1 pot spec -4, KCNQ2 pot confirm 40*, Kir2-1 sel -8 and KCNQ2 W236L MoA inactive.
`CCCCn1c(N)c(N(CC(C)C)C(=O)c2ccc(C)c(S(=O)(=O)N3CCCCC3)c2)c(=O)[nH]c1=O` gave KCNQ2 block inactive.
NC(N)=NS(=O)(=O)c1ccc(NC(=S)NC(=O)Cc2ccc(Cl)cc2)cc1 was read as KCNQ2 enhance 0.5 and KCNQ2 block inactive.
For Cc1ccc(S(=O)(=O)NCCC(=O)N2CCC(Cc3ccccc3)CC2)cc1 the results were KCNQ2 enhance 5.3*, KCNQ2 block inactive, Kir21 conf inh inactive, HEK293 ctr inactive, CHO-K1 Tl ctr 13*, KCNQ1 pot spec -22, KCNQ2 pot confirm -19, Kir2-1 sel -35 and KCNQ2 W236L MoA inactive.
`Cc1ccc(NC(=S)NC(=O)c2ccc(-c3ccc(Cl)cc3)o2)c(O)c1` gave KCNQ2 enhance 1.1 and KCNQ2 block inactive.
C/C=C/c1ccc(OCCOCCNCc2ccccc2)c(OC)c1 was read as KCNQ2 enhance 0.43, KCNQ2 block inactive, Kir21 conf inh 30%* and HEK293 ctr inactive.
For O=C(CC(Cc1ccccc1)c1ccco1)NC1CCCCC1 (centres undefined) the results were KCNQ2 block inactive.
Screening CC(C)(C)c1nc(SCC(=O)NNC(=O)c2ccccc2)c2ccccc2n1 returned KCNQ2 block inactive.
Screening Cc1ccc(C)c(NC(=O)CSc2nc3nc(-c4cccs4)cc(C(F)(F)F)c3c(=O)[nH]2)c1 returned KCNQ2 enhance 6.4*, KCNQ2 block inactive, Kir21 conf inh inactive, HEK293 ctr inactive, CHO-K1 Tl ctr -8, KCNQ1 pot spec 34*, KCNQ2 pot confirm -97 and Kir2-1 sel -35.
O=C1NC2(CCN(Cc3ccccc3)CC2)Oc2ccccc21 was read as KCNQ2 block inactive.
O=c1cc(-c2ccccc2)nc2c(-c3ccccc3)c(C(F)(F)F)[nH]n12 was read as KCNQ2 enhance 23*, KCNQ2 block inactive, Kir21 conf inh inactive, HEK293 ctr 366%*, CHO-K1 Tl ctr 6.8*, KCNQ1 pot spec -17, KCNQ2 pot confirm 94*, Kir2-1 sel -29 and KCNQ2 W236L MoA inactive.
`CCCCCC(=O)Cc1cc(O)cc2c1C(=O)Oc1cc(O)c(C(=O)O)c(CCCCC)c1O2` gave KCNQ2 enhance 7.5*, KCNQ2 block inactive, Kir21 conf inh inactive, HEK293 ctr inactive, CHO-K1 Tl ctr -8, KCNQ1 pot spec 43*, KCNQ2 pot confirm 8.8*, Kir2-1 sel -21 and KCNQ2 W236L MoA inactive.
Screening COc1ccc(C(=O)NCc2nnc(SCC(=O)Nc3cc(C)on3)o2)cc1OC returned KCNQ2 block inactive.
Screening CC(C(Sc1ccccc1N)c1ccccc1)[N+](=O)[O-] (centres undefined) returned KCNQ2 block inactive, Kir21 conf inh 52%* and HEK293 ctr inactive.
Cc1ccc2c(c1)c1c(n2CC(O)CNC2CCCCC2)CCCC1 (centres undefined) was read as KCNQ2 block inactive, Kir21 conf inh 51%* and HEK293 ctr inactive.
`Cc1cccc(OCC(O)Cn2c(=N)n(CCN3CCCCC3)c3ccccc32)c1` (centres undefined) gave KCNQ2 block inactive.
Screening O=C(NNC1=C(C(=O)C(F)(F)F)CCC1)c1cccnc1 returned KCNQ2 enhance 20*, KCNQ2 block inactive, Kir21 conf inh inactive, HEK293 ctr 64%*, CHO-K1 Tl ctr -16, KCNQ1 pot spec -19, KCNQ2 pot confirm 35* and Kir2-1 sel -21.
COc1ccc(C(=O)N2CCOC2CNC(=O)C(=O)NCc2ccc(Cl)cc2)cc1 (centres undefined) was read as KCNQ2 block inactive.
Screening COc1ccc(C(=O)NNC2=C(C(=O)C(F)(F)F)CCC2)cc1 returned KCNQ2 enhance 5.5*, KCNQ2 block inactive, Kir21 conf inh inactive, HEK293 ctr inactive, CHO-K1 Tl ctr 14*, KCNQ1 pot spec 32*, KCNQ2 pot confirm 6.0*, Kir2-1 sel -37 and KCNQ2 W236L MoA inactive.
Screening COC(=O)C(C)Oc1ccc(-c2nccc(-c3ccccn3)n2)cc1 (centres undefined) returned KCNQ2 enhance 0.99 and KCNQ2 block inactive.
Screening Cc1ccc(N2NC(=O)/C(=C\c3cc4c(cc3[N+](=O)[O-])OCO4)C2=O)cc1C returned KCNQ2 block inactive, Kir21 conf inh 76%* and HEK293 ctr inactive.
For CC1=NN(c2ccc(C)cc2)C(=O)/C1=C\C=C\c1ccccc1 the results were KCNQ2 block inactive.
For C/C(=N\O)C1(C)N(O)C(C)(C)C(c2ccco2)=[N+]1[O-] (centres undefined) the results were KCNQ2 block inactive.
For O=C(Nc1cccc(O)c1)c1cc(S(=O)(=O)N2CCCC2)ccc1Cl the results were KCNQ2 enhance 5.3*, KCNQ2 block inactive, Kir21 conf inh inactive, HEK293 ctr inactive, CHO-K1 Tl ctr 40*, KCNQ1 pot spec -7, KCNQ2 pot confirm -12 and Kir2-1 sel -27.

Screens deposited in PubChem BioAssay by Johns Hopkins Ion Channel Center.
